Source: PubChem BioAssay (NCI)
About 83,000 compounds went through this panel and 20% of them were active in at least one assay; those are over-represented in the sample as a whole.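 Each cell line was grown in a 96-well plate and treated with one concentration of compound for 48 hours. Values below 10 were considered active.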 Values without a mark were called inactive. Calls of active or inactive are those of the source.

Columns and labels:
Assay in all cases: NCI-60 one-dose screen, 48 h (100 = growth as untreated, 0 = no growth, -100 = all killed)
Details in all cases: 10 µM unless noted
SR leukemia = test system: SR leukemia
RPMI-8226 leukemia = test system: RPMI-8226 leukemia
OVCAR-8 ovarian = test system: OVCAR-8 ovarian
OVCAR-5 ovarian = test system: OVCAR-5 ovarian
OVCAR-4 ovarian = test system: OVCAR-4 ovarian
SK-OV-3 ovarian = test system: SK-OV-3 ovarian
IGROV1 ovarian = test system: IGROV1 ovarian
OVCAR-3 ovarian = test system: OVCAR-3 ovarian
HS 578T breast = test system: HS 578T breast
NCI/ADR-RES ovarian = test system: NCI/ADR-RES ovarian
T-47D breast = test system: T-47D breast
BT-549 breast = test system: BT-549 breast
MDA-MB-435 melanoma = test system: MDA-MB-435 melanoma
SW-620 colon = test system: SW-620 colon
MCF7 breast = test system: MCF7 breast
HCT-116 colon = test system: HCT-116 colon
HCC-2998 colon = test system: HCC-2998 colon
KM12 colon = test system: KM12 colon

| Structure (SMILES) | growth (SR leukemia) | growth (RPMI-8226 leukemia) | growth (OVCAR-8 ovarian) | growth (OVCAR-5 ovarian) | growth (OVCAR-4 ovarian) | growth (SK-OV-3 ovarian) | growth (IGROV1 ovarian) | growth (OVCAR-3 ovarian) | growth (HS 578T breast) | growth (NCI/ADR-RES ovarian) | growth (T-47D breast) | growth (BT-549 breast) | growth (MDA-MB-435 melanoma) | growth (SW-620 colon) | growth (MCF7 breast) | growth (HCT-116 colon) | growth (HCC-2998 colon) | growth (KM12 colon) |
| --- | --- | --- | --- | --- | --- | --- | --- | --- | --- | --- | --- | --- | --- | --- | --- | --- | --- | --- |
| COc1ccc(/C(C)=N/NC(=O)c2ccc(S(C)(=O)=O)cc2)cc1OC | 97.6% | 130% | 110% | 106% | 97.7% | 88.4% | 109% | 113% | 100% | 113% | 82.6% | 96% | 112% | 103% | 92.9% | 84.7% | 104% | 103% |
| CC(=O)Nc1c(Br)cc2c(c1Br)Cc1cc(Br)ccc1-2 | 54.4% | 83% | 68.7% | 108% | 9.85% (active) | 85.7% | 45% | 87% | -7.93% (active) | 76.1% | 38.9% | 77.3% | 69.3% | 41.7% | 59.9% | 46.6% | 102% | 59.6% |
| CNCCCn1c2c(c3ccc(Cl)cc3c1=O)C(=O)c1cc(OC)cnc1-2 | -33.5% (active) | -56.3% (active) | 40.8% | 91.9% | 58.8% | 23.7% | 50.3% | 49.3% | 71.7% | 46.5% | 40% | 45.9% | 55.8% | -63.6% (active) | -45.4% (active) | -81.4% (active) | 71.3% | 40.7% |
| CC(C)N(C(=S)SSC(=S)N(C(C)C)C(C)C)C(C)C | 105% | 87.2% | 111% | 107% | 78.7% | 112% | 92.2% | 108% | 106% | 104% | 86.8% | 107% | 99.6% | 105% | 90.3% | 96.7% | 113% | 108% |
| COc1cc(C2CC(c3cccc(Nc4ccnc5cc(Cl)ccc45)c3)=NN2C=O)cc(OC)c1OC (stereo unspecified) | 4.97% (active) | 21% | 23.2% | 41.6% | -16.7% (active) | 0.586% (active) | 40.6% | -81.2% (active) | -20.1% (active) | 5.17% (active) | -4.07% (active) | -36% (active) | -68.1% (active) | 13.1% | 2.77% (active) | 7.38% (active) | 37.4% | 9.52% (active) |
| COc1ccccc1CNCCCN1C(=O)c2ccc3c4c(ccc(c24)C1=O)C(=O)N(CCCOCCCCOCCCN)C3=O | 7.67% (active) | -5.62% (active) | -14.6% (active) | -55.9% (active) | -97.1% (active) | 25.3% | -51.8% (active) | -95% (active) | 19.1% | -8.07% (active) | -56.8% (active) | 27.4% | -84.6% (active) | -60.6% (active) | -69.6% (active) | -68.7% (active) | -53.5% (active) | -59% (active) |
| CC(C)(C)OC[C@@H]1N=C(c2ccc(Br)cc2)Nc2nc3ccccn3c2C1=O | 35.4% | 67.5% | 79.5% | 105% | 82.3% | 64.3% | 40.7% | 34.2% | 65.2% | 39.7% | 61.9% | 72.5% | -13.8% (active) | 40.3% | 27.8% | 43.7% | 90.9% | 49% |
| COc1ccc(-c2cc(C(=O)Nc3ccc(Br)cc3)nc3[nH]c(=O)sc23)cc1 | 65.1% | 14.2% | 43.1% | 84.9% | 34.2% | 26.7% | 25.2% | 36.9% | 41.6% | 40.7% | -0.894% (active) | 47% | 39.6% | 57.1% | 24.3% | 32.1% | 36.1% | 34.7% |
| O=C1Nc2ccc(Br)cc2/C1=N/c1nc(-c2ccccc2)cs1 | 85.2% | 75.6% | 89.1% | 108% | 80.5% | 60.7% | 84% | 75% | 90.3% | 103% | 58.9% | 73.2% | 97.8% | 88.6% | 67.4% | 75.6% | 109% | 88.3% |
| COc1cc(CN(CCC(O)N2CCCC2=O)Cc2ccc3c(c2)OCO3)cc(OC)c1OC (stereo unspecified) | 86.3% | 98.7% | 100% | 98.5% | 108% | 102% | 95% | 105% | 103% | 103% | 96% | 101% | 103% | 108% | 96.8% | 92.4% | 113% | 105% |
| CC(C)[C@@]12C[C@@H](OC(=O)[C@H]3CO3)[C@@](C)(O1)[C@@H]1CC[C@@H](C)[C@H]1[C@@H]2OC(=O)/C=C/c1ccccc1 | 69.4% | 72.7% | 11.1% | 100% | 92% | 76.5% | 85.7% | 87% | -23.9% (active) | 31.1% | 49.4% | 21.4% | 98.2% | 94.8% | 62.4% | 65.8% | 105% | 103% |
| COc1cc(C2CC(=O)Nc3c2cnn3C)cc(OC)c1OC (stereo unspecified) | 103% | 112% | 103% | 109% | 113% | 95.1% | 108% | 106% | 111% | 105% | 96.1% | 99.4% | 105% | 108% | 97.1% | 100% | 108% | 105% |
| CCN(CC)CCCC(C)Nc1c(-c2ccccc2)cnc2cc(Cl)ccc12 (stereo unspecified) | 7.58% (active) | 27.4% | 71.3% | 83.4% | 83% | 89.7% | 36.5% | 82.4% | 70.3% | 79.6% | -44.9% (active) | 87.4% | 38.2% | 70.3% | 59.1% | 36.2% | 73.4% | 65.3% |
| O=C(NNC(=O)c1cccc(Cl)c1)c1ccccc1 | 85.8% | 101% | 106% | 103% | 103% | 114% | 115% | 115% | 105% | 111% | 103% | 111% | 103% | 106% | 105% | 107% | 105% | 111% |
| C#CCO[C@H]1CC[C@H](OCC#C)[C@@H]2[C@H]1[C@H]1C[C@@H]3[C@@]4(C)CCC[C@@](C)(C(=O)OC)[C@@H]4CC[C@@]23C=C1C(C)C | 20.5% | 11.7% | 82% | 92.1% | 99.3% | 88.6% | 0.137% (active) | 75.4% | 114% | 71.4% | 94.6% | 106% | 106% | 103% | 90.5% | 70.4% | 94.6% | 78% |
| CC(C)CCSc1nc(-c2ccc(F)cc2)c(C#N)c(N2CCN(C)CC2)n1 | 67.5% | 80% | 83.2% | 91.3% | 96.7% | 87% | 95.2% | 93.9% | 79.1% | 87.2% | 68.3% | 89% | 93.6% | 90.2% | 83.9% | 79% | 97.2% | 91.7% |
| Cc1ccc(C(=O)CC(=O)C(F)(F)C(F)(F)C(F)(F)F)s1 | 99.5% | 102% | 104% | 96.1% | 112% | 104% | 108% | 107% | 105% | 105% | 108% | 103% | 99% | 103% | 105% | 110% | 105% | 112% |
| C/C(=N\NC(=O)CSc1nc2ccccc2c(=O)n1CCc1ccc(S(N)(=O)=O)cc1)c1ccc(Br)cc1 | 51.1% | 49.7% | 34.6% | 111% | 71.3% | 96.4% | 100% | 128% | 90.8% | 79.1% | 91.9% | 93.9% | 78.3% | 77.3% | 80.5% | – | 90.7% | 74.1% |
| CC1=C(O)C(=O)CC1 | 78.4% | 110% | 101% | 112% | 105% | 107% | 107% | 115% | 107% | 106% | 103% | 89% | 98.1% | 108% | 91.8% | – | 99.7% | 104% |
| COc1ccc2nc3cc(Cl)ccc3c(NC(=O)CSc3ccc(Cl)cc3)c2c1 | -10.1% (active) | -41.4% (active) | -63.8% (active) | -87.2% (active) | -96.8% (active) | -94.2% (active) | -91.5% (active) | -96.4% (active) | -43.2% (active) | -65% (active) | -79.6% (active) | -98.7% (active) | -82.4% (active) | -80.4% (active) | -60% (active) | -94.4% (active) | – | -75.4% (active) |
| Nc1ncnc2c1N=C(c1ccc3c(c1)OCO3)CC(c1ccc(Cl)cc1)N2 (stereo unspecified) | 41.3% | 18.4% | 89.8% | 68.5% | 77.7% | 78.9% | 13% | 103% | 70.2% | 60% | 55.8% | 81.2% | 78.7% | 79.9% | 56.6% | 87.3% | – | 71.7% |
| O=C1/C(=C/c2ccccc2)SC(=Nc2ccccc2)N1Nc1ccccc1 | -20.1% (active) | -37.4% (active) | 24.5% | 22.3% | 8.26% (active) | 10.5% | 22.7% | -5.68% (active) | 35.1% | 8.98% (active) | 5.78% (active) | -19.3% (active) | -25.4% (active) | 13.1% | 1.62% (active) | -23.4% (active) | – | 3.45% (active) |
